This is part of a sample that, as a whole, favours compounds with a hit. Of some 79,000 tested, about 15% had one in any assay. Activity calls are given as the source filed them. Rule as the data show it: active = growth inhibition above about 70%; inactive = the rest.
Tests used:
[1] = NCI Yeast Anticancer Drug Screen. Data for the rad52 strain (AID 147);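 also: 0% = growth of vehicle-treated control cultures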; details: S. cerevisiae rad52 mutant growth inhibition, active compounds read high
Outline: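 Vehicle-treated cultures served as the reference for growth inhibition of compound-exposed yeast bearing a DNA repair mutation.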

[2] = NCI Yeast Anticancer Drug Screen. Data for the wt1 strain (AID 149);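 also: 0% = growth of vehicle-treated wt1 cultures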; details: S. cerevisiae wt1 strain (SPY 50644) growth inhibition, active compounds read high
Outline: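 The wt1 strain was treated with compounds, and growth was compared with vehicle-treated cultures to give inhibition.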

[3] = NCI Yeast Anticancer Drug Screen. Data for the rad50EPP+ strain (AID 151);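 also: 0% = growth of vehicle-treated control cultures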; details: S. cerevisiae rad50 mutant strain, active compounds read high
Outline: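 In this screen, rad50EPP+ yeast were exposed to compounds. Growth inhibition was scored against vehicle-treated controls.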

[4] = NCI Yeast Anticancer Drug Screen. Data for the mgt1 strain (AID 153); details: S. cerevisiae mgt1 mutant growth inhibition, active compounds read high
Outline: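 mgt1 strain exposed; growth vs vehicle control recorded as inhibition.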

[5] = NCI Yeast Anticancer Drug Screen. Data for the rad50 strain (AID 155);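 also: 0% = growth of vehicle-only cultures of the same strain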; details: S. cerevisiae rad50 strain growth inhibition, active compounds read high
Outline: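 Cells are treated with compound, grown, and their growth is then scored against vehicle-only cultures of the same repair-deficient yeast strain.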

[6] = NCI Yeast Anticancer Drug Screen. Data for the mec2-1 strain (AID 157); details: S. cerevisiae mec2-1 strain, active compounds read high
Outline: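 Vehicle-treated cultures served as reference for growth inhibition of compound-exposed mec2-1 yeast.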

[7] = NCI Yeast Anticancer Drug Screen. Data for the rad14 strain (AID 159);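 also: 0% = growth of vehicle-treated control cultures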; details: S. cerevisiae rad14 strain growth inhibition, active compounds read high
Outline: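 Readout: yeast growth inhibition, referenced to vehicle-only cultures. Strain bears a defined alteration in DNA damage repair.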

[8] = NCI Yeast Anticancer Drug Screen. Data for the sgs1 mgt1 strain (AID 161);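 also: 0% = growth of cultures given vehicle only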; details: S. cerevisiae sgs1 mgt1 strain, active compounds read high
Outline: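 Read-out: growth inhibition vs vehicle controls. Cells: mutant yeast strain deficient in DNA damage repair.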

[9] = NCI Yeast Anticancer Drug Screen. Data for the CLN2oe strain (AID 163);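 also: 0% = growth of vehicle-only control cultures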; details: S. cerevisiae CLN2oe strain, active compounds read high
Outline: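 Inhibition relative to vehicle-treated yeast is reported. Cells: strain with genetic alteration in cell-cycle control, grown with compound.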

[10] = NCI Yeast Anticancer Drug Screen. Data for the cln2 rad14 strain (AID 165);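 also: 0% = growth equal to vehicle treated cultures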; details: S. cerevisiae cln2 rad14 strain, active compounds read high
Outline: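 Each compound was tested on cln2 rad14 yeast. Inhibition of growth was calculated against vehicle-exposed controls.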

[11] = NCI Yeast Anticancer Drug Screen. Data for the bub3 strain (AID 167); details: S. cerevisiae bub3 mutant strain, active compounds read high
Outline: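 Part of a panel of yeast mutants defective in DNA damage repair or cell cycle regulation. Each strain is grown with compound, and inhibition is calculated relative to solvent-treated cultures.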

[12] = NCI Yeast Anticancer Drug Screen. Data for the wt2 strain (AID 169);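 also: 0% = growth of vehicle-treated yeast cultures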; details: S. cerevisiae wt2 strain growth inhibition, active compounds read high
Outline: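 Inhibition of yeast growth was determined after compound treatment, normalised to controls receiving only vehicle.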

[13] = NCI Yeast Anticancer Drug Screen. Data for the mlh1 strain (AID 171);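 also: 0% = growth of vehicle-treated control cultures of the same strain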; details: S. cerevisiae mlh1 strain growth inhibition, active compounds read high
Outline: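 Vehicle-normalised growth inhibition of a repair- or checkpoint-altered yeast strain following compound treatment.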

[14] = NCI Yeast Anticancer Drug Screen. Data for the sgs1 strain (AID 173);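 also: 0% = growth of vehicle-only control cultures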; details: S. cerevisiae sgs1 mutant, active compounds read high
Outline: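 Screen format: yeast with repair or checkpoint alterations, compound exposure, growth read relative to vehicle.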

[15] = NCI Yeast Anticancer Drug Screen. Data for the mlh1 rad18 strain (AID 175); details: S. cerevisiae mlh1 rad18 strain growth inhibition, active compounds read high
Outline: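 Vehicle-treated cultures served as the reference for growth inhibition in a yeast strain carrying DNA damage repair alterations exposed to each compound.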

[16] = NCI Yeast Anticancer Drug Screen. Data for the rad18 strain (AID 177); details: S. cerevisiae rad18 mutant growth inhibition, active compounds read high
Outline: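 Test articles were incubated with altered yeast defective in DNA damage repair. Results are given as inhibition of growth versus vehicle.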

[17] = at 5.0 µM (retest, dose inferred, filed as 0.5)
[18] = at 50.0 µM (retest, dose inferred, filed as 5.0)

Measured: growth inhibition

COc1cc2c(cc1O)[C@H](C)C(c1ccccc1OC)O2 (stereo partly drawn)
active: [1]; at 100.0 µM 96% | [2]; at 100.0 µM 96% | [4]; at 100.0 µM 97% | [5]; at 100.0 µM 96% | [6]; at 100.0 µM 95% | [7]; at 100.0 µM 96% | [9]; at 100.0 µM 97% | [11]; [18] 81% | [11]; at 100.0 µM 97% | [12]; at 100.0 µM 96% | [13]; at 100.0 µM 97% | [14]; at 100.0 µM 96% | [16]; at 100.0 µM 94%
inactive: [1]; at 1.2 µM -41% | [1]; at 3.7 µM -34% | [1]; at 11.0 µM -31% | [1]; at 33.0 µM -19% | [2]; at 1.2 µM -11% | [2]; at 3.7 µM -13% | [2]; at 11.0 µM -13% | [2]; at 33.0 µM -17% | [3]; at 1.2 µM -39% | [3]; at 3.7 µM -68% | [3]; at 11.0 µM -54% | [3]; at 33.0 µM -8% | [3]; at 100.0 µM 19% | [4]; at 1.2 µM 1% | [4]; at 3.7 µM 5% | [4]; at 11.0 µM -4% | [4]; at 33.0 µM 33% | [5]; at 1.2 µM -4% | [5]; at 3.7 µM -2% | [5]; [17] -13% | [5]; at 11.0 µM -8% | [5]; at 33.0 µM 4% | [5]; [18] 4% | [5]; at 50.0 µM 15.5% | [6]; at 1.2 µM -27% | [6]; at 3.7 µM -15% | [6]; [17] -44% | [6]; at 11.0 µM -20% | [6]; at 33.0 µM 6% | [6]; [18] 13% | [6]; at 50.0 µM 17.6% | [7]; at 1.2 µM -7% | [7]; at 3.7 µM -11% | [7]; at 11.0 µM -11% | [7]; at 33.0 µM 7% | [8]; [17] -16% | [8]; [18] 59% | [8]; at 50.0 µM 68% | [9]; at 1.2 µM 14% | [9]; at 3.7 µM 9% | [9]; at 11.0 µM 5% | [9]; at 33.0 µM 18% | [10]; [17] 26% | [10]; [18] 24% | [10]; at 50.0 µM 29.9% | [11]; at 1.2 µM 24% | [11]; at 3.7 µM 32% | [11]; [17] 20% | [11]; at 11.0 µM 22% | [11]; at 33.0 µM 55% | [11]; at 50.0 µM 62.4% | [12]; at 1.2 µM -26% | [12]; at 3.7 µM -32% | [12]; at 11.0 µM -26% | [12]; at 33.0 µM -4% | [13]; at 1.2 µM 17% | [13]; at 3.7 µM 24% | [13]; at 11.0 µM -2% | [13]; at 33.0 µM 47% | [14]; at 1.2 µM -10% | [14]; at 3.7 µM -17% | [14]; at 11.0 µM -12% | [14]; at 33.0 µM 10% | [15]; [17] 1% | [15]; [18] 22% | [15]; at 50.0 µM 19.6% | [16]; at 1.2 µM -9% | [16]; at 3.7 µM -22% | [16]; at 11.0 µM 11% | [16]; at 33.0 µM 20%
